This is a sample that favours compounds with a hit; in the whole collection about 2.9% have one here.
DRD3 antagonist = qHTS of D3 Dopamine Receptor Antagonist: qHTS; D(3) dopamine receptor (Homo sapiens), P35462; D3R cells, DiscoveRx beta-arrestin luminescence, antagonist mode; hits give low values; max response, negative = inhibition, %; hit rate 2.5% among 360,000; AID 652054, 2013; in the data active means max response below about -50%; inconclusive means no clear call, values can overlap the other calls
Target sequence (P35462 whole entry, looked up): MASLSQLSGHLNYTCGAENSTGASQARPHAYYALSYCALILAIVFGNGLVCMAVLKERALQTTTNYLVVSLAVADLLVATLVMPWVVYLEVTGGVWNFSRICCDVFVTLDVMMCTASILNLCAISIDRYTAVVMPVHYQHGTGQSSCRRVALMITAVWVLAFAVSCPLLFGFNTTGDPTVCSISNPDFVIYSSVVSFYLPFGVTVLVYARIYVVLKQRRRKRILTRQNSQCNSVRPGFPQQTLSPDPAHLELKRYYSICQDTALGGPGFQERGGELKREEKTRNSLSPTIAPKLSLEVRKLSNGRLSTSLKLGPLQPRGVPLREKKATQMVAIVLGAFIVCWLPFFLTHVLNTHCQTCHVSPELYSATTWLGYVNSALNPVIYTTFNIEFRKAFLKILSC
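Cells expressing the human receptor were seeded at 1500 cells/well, incubated overnight at 37 degrees C in 5% CO2, then exposed to library compounds with dopamine controls for 90 minutes at 37 degrees C before luminescent detection.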
D3 ag = qHTS of D3 Dopamine Receptor Agonist: qHTS | D(3) dopamine receptor (Homo sapiens), P35462 | hit rate 0.58% among 410,000 | max activation, % | D3R DiscoveRx beta-arrestin cells, luminescence, 90 min; in the data active means max activation above about 30%
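Agonist-mode cell screen: cells plated at 1500/well and incubated overnight at 37 °C, then exposed to library compounds for 90 min at 37 °C. Detection reagent was added for 30–60 min at room temperature, and luminescence was read.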
a7 integrin act = qHTS for Activators of Integrin-Mediated Alleviation for Muscular Dystrophy. alpha7betagal myoblasts, beta-gal FDG fluorescence, 48 h. hit rate 0.064% among 350,000. AID 624291, 2012. Potency, µM (top dose mostly 38.3 µM), usual class: activators; further: nearly all actives have a fitted effect of over 60% in size
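Alpha7betagal+/- myoblasts (passage 13) were plated 16-24 hr, then exposed to compounds (1:260 dilution of DMSO stock) for 48 hours at 37C. After MPER lysis, β-galactosidase reporter activity was read as FDG fluorescence (ex 480/em 540) after 30 minutes.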
IDH1 R132H inh = qHTS for Inhibitors of mutant isocitrate dehydrogenase 1 (IDH1): qHTS | Isocitrate dehydrogenase [NADP] cytoplasmic (Homo sapiens), O75874 | IDH1-R132H enzyme, NADPH consumption, diaphorase/resazurin fluorescence | Potency, µM (highest dose often 76.6 µM), actives largely listed as inhibitors | hit rate 0.093% among 390,000; further: nearly all actives have a fitted effect of over 65% in size
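IDH1-R132H (0.5 ug/mL) preincubated 30 min with compound, then NADPH (0.016 mM) and alpha-KG (2 mM) added; 80 min at RT, pH 7.5. Remaining NADPH coupled via diaphorase/resazurin to fluorescence (540/590 nm); concentration-response curves normalized to no-enzyme control.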
B2AR arrestin = qHTS assay of beta-arrestin-biased ligands of beta2-adrenergic receptor | AID 492947, 2010 | hit rate 0.02% among 330,000 | Potency, µM (top dose mostly 46.1 µM), actives largely listed as activators | beta-arrestin recruitment to beta2AR, cell-based reporter | Beta-2 adrenergic receptor (Homo sapiens), P07550; further: nearly all actives have a fitted effect of over 65% in size
A number is an active result; – = inactive; ? = inconclusive; · = no result shown; [ ] = remark or other dose. Unless noted, the call rests on the fitted dose curve; in most records, active means well fitted curve in the direction sought with a large enough effect; inconclusive means small, poorly fitted or top-dose-only effect, or another doubt; inactive means no such curve, though single readings can be large; an effect the other way counts as inactive or inconclusive.

SMILES	DRD3 antagonist	D3 ag	a7 integrin act	IDH1 R132H inh	B2AR arrestin
CN(CCOCCOc1ccc2ccccc2c1)Cc1ccccc1	-64	–	–	–	–
COc1ccc2c(C)c(CCC(=O)NCCc3ccc(OC)c(OC)c3)c(=O)oc2c1	·	–	·	–	·
COc1ccc(NC(=O)C2c3ccccc3OCC(=O)N2CC(F)(F)F)cc1 (configuration not stated)	–	–	·	·	·
Cc1ccc2c(c1)N(C(=O)CCC(=O)NC1CCC(C)CC1)CCO2 (configuration not stated)	-96	–	–	–	–
CNc1cc([N+](=O)[O-])ccc1OCc1ccccc1	–	–	4.5µM	–	–
CCn1c(-c2ccccn2)nc2cc(S(=O)(=O)N(C)C)ccc21	–	–	–	–	–
COc1ccc(CNC(=O)CC(c2ccc(OC)cc2)N2Cc3ccccc3C2=O)cc1 (configuration not stated)	·	–	·	–	·
CCn1c(=O)cc(SCC(=O)NCCCN2CCC(C)CC2)c2ccccc21	–	–	–	–	–
CC1(C)Cc2c(sc(NC(=O)C(=O)N3CCCCC3)c2C(N)=O)CO1	–	–	–	–	–
CCCCn1c(NC(=S)Nc2ccccc2)nc2ccccc21	–	32	–	–	–
COc1ccc(-c2cc(C(F)(F)F)nc(SCCC(=O)Nc3cc(C)ccc3O)n2)cc1	·	37	·	–	·
CCN1CCN(C(=O)Nc2cc(Cl)ccc2OC)CC1	–	–	–	–	–
Cc1cc(C)cc(NC(=O)N2CCN(c3cc(-c4noc(C)n4)ccc3C)CC2)c1	·	–	·	–	·
Cc1cccc(C)c1NC(=O)C(NS(=O)(=O)c1ccc2c(c1)CCC(=O)N2)c1ccccc1 (configuration not stated)	·	–	·	–	·
CCN(CC)CC(=O)N1c2ccccc2Sc2ccc(Cl)cc21	?	–	–	–	–
CCCCOC(=O)c1ccc(NC(=O)C2(c3cccs3)CCOCC2)cc1	·	–	·	–	·
Clc1ccccc1OCCN1CCC(Cc2ccccc2)CC1	-90	–	–	–	–
O=C1CCC[C@H]2c3[nH]c4ccccc4c3CCN12	-51	–	–	–	·
CC1CCc2c(cc(-c3ccccc3)n2-c2ccc(C(=O)NC(C)C)cc2)C1 (configuration not stated)	·	–	·	–	·
CC(C)(C)c1ccc(OCCSc2nc(-c3cccs3)nc3cc(=O)[nH]n23)cc1	·	37	·	–	·
O=[N+]([O-])c1cccc(C=NNc2ccc3ccccc3n2)c1O	-54.4	–	–	–	·
C#CCOCCOCCOCCNc1nc(N2CCN(C(=O)[C@H]([C@@H](C)CC)n3cc([C@@H](N)Cc4ccc(O)cc4)nn3)CC2)nc(N2CCN(C(=O)[C@H](Cc3ccc(O)cc3)n3cc([C@@H](N)C(C)CC)nn3)CC2)n1 (some centres not stated)	–	–	–	–	–
O=C(NNC(=O)C(c1ccccc1)c1ccccc1)c1ccccn1	-86	–	–	–	–
CC(C)C[C@@H](CN)NC(=O)c1nc[nH]c1C(=O)N[C@@H](CC(C)C)C(=O)CNC[C@H](C)NC(=O)c1nc[nH]c1C(=O)N[C@@H](CC(=O)O)C(=O)O	–	46	–	–	·
Cc1c(NC(=O)c2cc(=O)c3cc(Cl)ccc3o2)c(=O)n(-c2ccccc2)n1C	·	–	·	–	·
SMILES	DRD3 antagonist	D3 ag	a7 integrin act	IDH1 R132H inh	B2AR arrestin
CC(C)n1cc(C(=O)c2cc(Br)ccc2O)cc(C#N)c1=O	-67	–	–	–	–
O=C(c1ccc(=O)[nH]n1)N1CCN(S(=O)(=O)c2cccc(F)c2)CC1	–	–	–	–	–
COC(=O)c1ccc(CN2CCCC(C(=O)c3ccccc3OC)C2)cc1 (configuration not stated)	-51	–	–	–	–
COc1ccc(S(=O)(=O)N2CCN(c3ccccc3)CC2)cc1OC	–	–	–	–	·
CCOc1ccc(Nc2nc(N)c(C(=O)c3ccccc3Cl)s2)cc1	·	70	·	–	·
CN(C)c1nc2ccc(OCCN3CCCCC3)cc2s1	-68	–	–	–	–
CC(=O)c1cccc(-c2ccnc3c2CC(C(=O)Nc2ccc(Cl)cc2)O3)c1 (configuration not stated)	-61	–	·	·	·
O=C(NNS(=O)(=O)c1ccccc1[N+](=O)[O-])c1cc2ccccc2cc1O	–	–	?	–	–
CCC1(c2ccc(F)cc2)NC(=O)N(CC(=O)N2c3ccccc3NC(=O)C2(C)C)C1=O (configuration not stated)	–	–	–	–	–
Cc1nc2scc(-c3ccccc3)c2c(=O)n1N=C1C=CC(=O)C=C1	-83	–	–	–	–
CC(=O)Nc1ccc(OCC(O)Cn2c3ccccc3c3ccccc32)c(C)c1 (configuration not stated)	–	30.9	–	–	–
CCC(C)c1ccccc1OCCCN(C)Cc1ccccc1 (configuration not stated)	-60	–	–	–	–
Cc1ccc2nc(/C(C#N)=C\c3cc(C)n(-c4cccc([N+](=O)[O-])c4)c3C)[nH]c2c1	-53	–	–	–	–
COc1ccccc1C(=O)N1CCCCC1CCN1CCOCC1 (configuration not stated)	·	–	·	–	·
FC(F)(F)c1cccc(OCCN2CCN(Cc3ccccc3)CC2)c1	-82	–	–	–	–
CN(C)CC#CCCCCCCC#CCN(C)C	·	·	·	·	–
C=CC1=C(C)C2=CC3=NC(=C(CC(=O)[O-])C4=NC(=C(C)C4=C([O-])[O-])C=c4[n-]c(c(C)c4CC)=CC1=N2)C(CCC(=O)[O-])C3C.[Cu+2].[Na+].[Na+].[Na+] (configuration not stated)	·	–	·	·	·
COc1ccccc1NS(=O)(=O)c1cc(C(=O)NCC(c2ccco2)N(C)C)ccc1C (configuration not stated)	?	–	–	–	–
CC(/C=C/c1ccccc1)=N/NC(=O)c1cccc(Br)c1	-53	–	–	–	–
Cc1cc(Nc2cccc(C)c2C)n2cnnc2n1	·	–	·	–	·
C#CCOCCOCCOCCNc1nc(N2CCN(C(=O)CCCCCCCCCCNC(=O)[C@@H](CCC(=O)O)n3cc(CCCCCN)nn3)CC2)nc(N2CCN(C(=O)CCCCCCCCCCNC(=O)[C@H]([C@@H](C)CC)n3cc(CCCCCN)nn3)CC2)n1	–	35	–	–	–
Cc1ccc(S(=O)(=O)Nc2cccc3cccnc23)cc1	-81	–	–	–	–
CCN1CCN(CC(=O)Nc2c(C(=O)OC)[nH]c3cccc(Cl)c23)CC1	·	·	·	·	–
CC(=O)NC(c1cc(Cl)c2cccnc2c1O)C(C)C (configuration not stated)	·	·	·	·	–
COC(=O)c1c(NC(=O)C2COc3ccccc3O2)sc2c1CCN(C(=O)OC)C2 (configuration not stated)	–	–	–	–	·
Cc1nc(SCC(=O)NCC2CCCO2)c2c3c(sc2n1)CCCC3 (configuration not stated)	–	–	–	–	–
COC(=O)CN1C(C)=Nc2ccc(C)cc2C1c1ccccc1 (configuration not stated)	–	–	–	–	–
CC1=C(C(=O)N2CCCCCC2)CC(CC(=O)NCC2CCCCC2)C(=O)N1Cc1ccc(F)cc1 (configuration not stated)	-64.3	–	·	·	·
